Our source for the Potency values is PubChem BioAssay (Tox21).

Molecules are shown by their SMILES. Several values for one entry are separate records, joined by “and”; a condition that tells them apart may be missing. Equal entries are not always repeated. Inconclusive results are not listed. A call without a number means that no potency is given here. Activity calls are given as the source filed them. Calls follow the shape of the dose curve; as a rule, active = well fitted cell-killing curve with a large enough effect in the repeat runs; inconclusive = weak or mixed curves, or effect the other way; inactive = flat fitted curve, though single readings scatter.
Potency is read from the fitted curve at half-maximal effect.

A short description of the test: qHTS RealTime-Glo MT Cell Viability Assay in HEK293 cells - 8 hour (AID 1224887). Also: nearly all actives have a fitted effect of over 50% in size. Particulars: RealTime-Glo luminescence; series mostly up to 76.8 µM. From the text: U.S. Tox21 Program National Center for Advancing Translational Sciences [NCATS] NIH Chemical Genomics Center [NCGC] U.S. Environmental Protection Agency [EPA] National Institutes of Environmental Health Sciences [NIEHS] National Toxicology Program [NTP] U.S. Food and Drug Administration [FDA] Tox21 Assay Overview: Measure of cell viability is critical in the cell-base assay. Analysis of cell viability is necessary for the characterization of cell responses to cytotoxic drugs and environmental stress. A RealTime-Glo MT Cell Viability Assay to monitor cell viability in real time of continues cell culture during 40 hours of compound treatment was used to screen Tox21 10K library compounds in Hek293 cells. The RealTime-Glo MT Cell Viability Assay is a nonlytic, homogeneous, bioluminescent method to measure cell viability in real time using a simple, plate-based method. The assay involves adding NanoLuc luciferase and a cell-permeant prosubstrate to cells in culture. Viable cells reduce the proprietary prosubstrate to generate a substrate for NanoLuc luciferase. This substrate diffuses from cells into the surrounding culture medium, where it is rapidly used by the NanoLuc Enzyme to produce a luminescent signal. The signal correlates with the number of viable cells, making the assay well suited for cytotoxicity studies.
Tox21 Assay Protocol Summary: The mixture of Hek293 cell suspension and reagents were dispensed at 600cells/6 ul/well in 1536-well tissue culture treated black solid bottom plates using a Multidrop dispenser. After the assay plates were incubated at a 37 C/5% CO2 incubator for 5 hours, 23 nL of compounds dissolved in DMSO, positive and negative controls was transferred to the assay plate by a pintool work station. The plates were incubated at 37 C for 40 hours. The luminescence intensity were measured at 0h, 8h, 16h, 24h, 32h and 40h time points using ViewLux plate reader during compound treatment.
In general terms: In qHTS, concentration-response curves come from the screen itself.
Regarding `COP(=S)(OC)Oc1cc(Cl)c(Br)cc1Cl`, the Potency entry was “inactive”.
In the case of `COc1cccc(C(=O)CCN[C@@H](C)[C@H](O)c2ccccc2)c1`, the Potency result was “inactive”.
On to `CCCCCCCCCCCCCCC(Br)C(=O)O` (stereo not given), for which the Potency entry is “inactive”.
Under `ClC(Cl)=C(Cl)Cl` stands “inactive”.
Take `Clc1ccc(-c2ccc(Cl)c(Cl)c2Cl)c(Cl)c1Cl`: the Potency result is “inactive”.
Regarding `Cc1cc(C(F)(C(F)(F)F)C(F)(F)F)ccc1NC(=O)c1cccc(I)c1C(=O)NC(C)(C)CS(C)(=O)=O`, the Potency result is “inactive”.
For the compound `O=[N+]([O-])c1ccc2ccc3cccc4ccc1c2c34`, the Potency entry was “inactive”.
On to `O=C(NC(=O)c1c(F)cccc1F)Nc1cc(Cl)c(OC(F)(F)C(F)F)c(Cl)c1`, for which the Potency entry was “inactive”.
Consider `CCCN(CC)CC1COC2(CCC(C(C)(C)C)CC2)O1` (stereo not given), for which the Potency result was “inactive”.
To `CCOP(=S)(OCC)SCS(=O)(=O)C(C)(C)C` belongs “inactive”; to `[Cl][Sn]([c]1ccccc1)([c]1ccccc1)[c]1ccccc1`, 0.737 µM (active); to `CN(C)C(=S)S`, “inactive”.
As for `Cn1[nH]nnc1=S`, the Potency entry is “inactive”.
To `C[C@]12CC[C@H](O)C[C@H]1CC[C@@H]1[C@@H]2C[C@@H](O)[C@]2(C)[C@@H](C3=CC(=O)OC3)CC[C@]12O` belongs “inactive”; to `Clc1ccc(C(c2ccc(Cl)cc2)C(Cl)(Cl)Cl)cc1`, 39.2 µM (active).
`Oc1ccc(I)cc1`: the Potency entry is “inactive”.
For `CC(C)CC(C)Nc1ccc(Nc2ccccc2)cc1` (stereo not given), the Potency is 19.2 µM (active).
Under `O=c1oc2ccccc2c(O)c1Cc1c(O)c2ccccc2oc1=O` stands “inactive”; under `O=C(CCCN1CCC2(CC1)C(=O)NCN2c1ccccc1)c1ccc(F)cc1`, 16.9 µM (active).
With `COCC(=O)N(c1c(C)cccc1C)[C@H](C)C(=O)OC`, the Potency entry is “inactive”.
Regarding `CCCCCCCCCCCCCC[P+](CCCCCC)(CCCCCC)CCCCCC` (tested in a mixture with another compound), the Potency was 13.8 µM (active).
To `CCOP(=S)(OCC)SCCS(=O)(=O)CC` belongs “inactive”; to `CC(C)CC(C)N` (stereo not given), “inactive”.
Regarding `CCCCCCCCCCCCBr`, the Potency entry is “inactive”.
Under `Clc1ccc(-c2ccccc2)cc1` stands “inactive”; under `OC(c1ccc(Cl)cc1)(c1ccc(Cl)cc1)C(Cl)(Cl)Cl`, 49 µM (active); under `Cc1cc(C)cc(OP(=O)(Oc2cc(C)cc(C)c2)Oc2cc(C)cc(C)c2)c1`, “inactive”.
With `N#CCc1ccc(Cl)cc1`, the Potency entry is “inactive”.
For `BrCBr`, the Potency entry was “inactive”.
As to `Nc1ccc(Sc2ccc(N)cc2)cc1`, the Potency result was “inactive”.
Under `N#C/C=C/c1ccccc1` stands “inactive”; under `CCc1nn(C)c(C(=O)NCc2ccc(C(C)(C)C)cc2)c1Cl`, 4.36 µM (active); under `N#CSCSC#N`, 22.4 µM (active) and 21.7 µM (active).
In the case of `CC(C)(COCC1CO1)COCC1CO1` (stereo not given), the Potency entry is “inactive”.
For `C[C@@H]1O[C@@H](O[C@@H]2C=C3CC[C@@H]4[C@H](CC[C@]5(C)[C@@H](c6ccc(=O)oc6)CC[C@]45O)[C@@]3(C)CC2)[C@H](O)[C@H](O)[C@H]1O`, the Potency result is “inactive”.
Consider `[Cd+2].[Cl-].[Cl-]`, for which the Potency entry is “inactive”.
Consider `O=[N+]([O-])c1cc(Cl)ccc1Cl`, for which the Potency result was “inactive”.
Regarding `Oc1ccccc1Br`, the Potency entry is “inactive”.
Consider `ClC1=C(Cl)C2(Cl)C3C(Cl)C=CC3C1(Cl)C2(Cl)Cl` (stereo not given), for which the Potency was 43.8 µM (active) and 43.6 µM (active).
`Clc1ccc(CO/N=C(\Cn2ccnc2)c2ccc(Cl)cc2Cl)c(Cl)c1`: the Potency was 19 µM (active).
